3T3 cytotox = NIH 3T3 cell cytotoxicity; NIH 3T3 viability, CellTiter-Glo ATP luminescence, 48-72 h; Potency, µM (series often up to 96.7 µM), inactives show top-dose activity change, negative = cytotoxicity, most hits filed as inhibitors; actives 4.3% (n = 94,000); AID 1345082; also: potency is read from the fitted curve at half-maximal effect; nearly all actives have a fitted effect of over 55% in size
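Luminescent ATP readout (CellTiter-Glo, 10 min RT) after 48 or 72 hr compound exposure of NIH 3T3 cells seeded at 400 cells/well in 1536-well format; quantitative HTS.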
HEK cytotox = HEK 293 cell cytotoxicity; HEK 293 viability, ATP luminescence (CellTiter-Glo), 48-72 h; AID 1345083; actives 6.6% (n = 94,000); Potency, µM (highest dose often 115 µM), without a hit: at the highest dose activity change, negative = cytotoxicity, most hits filed as inhibitors; also: potency is read from the fitted curve at half-maximal effect; nearly all actives have a fitted effect of over 60% in size
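CellTiter-Glo luminescence (cellular ATP) was read after 48 or 72 hr of compound exposure at 37 degree Celsius. Cells were HEK 293 plated at 250 cells/well.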
SNCA viab count = cell viability loss counter-screen; AID 1671193; HEK-293-SNCA-luc viability, GF-AFC fluorescence, 24 h; actives 0.12% (n = 150,000); Potency, µM (titrated, usually from 57.1 µM), without a hit: at the highest dose activity change, negative = cytotoxicity, usual class: cytotoxic;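 also: potency is read from the fitted curve at half-maximal effect; 0% = DMSO-treated cells and -100% = medium-only wells without cells; nearly all actives have a fitted effect of over 30% in size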
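Cytotoxicity counterscreen: after 24 h compound treatment of genome-edited SNCA-luciferase HEK-293 cells, live-cell protease substrate GF-AFC read by fluorescence after 30 min; activity scaled between DMSO (0%) and medium-only (-100%), curves Hill-fitted.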
FLuc inh = inhibitors of firefly (Photinus pyralis) luciferase; actives 2.5% (n = 76,000); P08659; Potency, µM (top dose mostly 115 µM), most hits filed as inhibitors; AID 1347043; purified P. pyralis luciferase, luminescence, biochemical; also: potency is read from the fitted curve at half-maximal effect; nearly all actives have a fitted effect of over 65% in size
Target sequence (P08659 whole entry, looked up): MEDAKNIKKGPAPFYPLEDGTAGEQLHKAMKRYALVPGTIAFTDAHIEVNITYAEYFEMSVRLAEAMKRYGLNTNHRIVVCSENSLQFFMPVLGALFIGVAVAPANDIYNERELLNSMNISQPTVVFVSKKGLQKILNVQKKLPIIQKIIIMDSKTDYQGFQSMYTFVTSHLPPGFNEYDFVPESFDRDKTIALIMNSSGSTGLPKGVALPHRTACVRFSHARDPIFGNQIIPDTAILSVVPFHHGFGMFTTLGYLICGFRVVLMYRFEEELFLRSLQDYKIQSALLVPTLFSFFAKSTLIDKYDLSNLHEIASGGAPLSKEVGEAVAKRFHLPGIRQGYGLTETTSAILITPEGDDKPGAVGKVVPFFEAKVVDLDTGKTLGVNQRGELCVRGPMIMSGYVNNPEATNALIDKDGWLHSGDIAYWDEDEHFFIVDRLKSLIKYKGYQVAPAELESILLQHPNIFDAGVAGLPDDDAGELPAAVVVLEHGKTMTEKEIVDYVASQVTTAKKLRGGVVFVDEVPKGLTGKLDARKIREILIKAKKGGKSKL
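Purified P. pyralis luciferase (10nM final) in 50mM Tris acetate pH 7.5, 10mM Mg acetate, 0.01% Tween-20, 0.05% BSA with 10uM D-luciferin and 10uM ATP. Compounds titrated qHTS. Luminescence imaged on CCD.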
SNCA expr inhib = SNCA gene expression inhibition; HEK-293 SNCA-luciferase knock-in, luminescence, 24 h; Potency, µM (series often up to 57.2 µM), inactives show at the highest dose activity change, negative = inhibition, hits mostly inhibitors; AID 1671194; actives 0.17% (n = 140,000);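 also: potency is read from the fitted curve at half-maximal effect; plate controls were DMSO cells for no effect and cell-free wells for full effect; nearly all actives have a fitted effect of over 45% in size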
IP6K1 inhibitor = blocks human inositol hexakisphosphate kinase 1; Q92551; IP6K1 kinase, ADP-Glo luminescence, 2 h; stronger effect = lower value; activity change, % (series mostly up to about 58 µM); actives 0.81% (n = 140,000); AID 1645851; in the data active = activity change below about -25%
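ADP-Glo luminescence measures ADP made by human IP6K1 during a 2 h RT reaction with ATP/IP6 (mix at 1.3 mM/130 uM); top library doses 57.5 and 19.1 uM final.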
An asterisk follows results filed as active; i = inactive; u = inconclusive; x = not tested or not shown; [ ] = dose if it differs, or a comment. Rows were chosen to be rich in hits. Some 7.3% of all compounds tested hit in one or more screens of this group. Unless noted, calls follow the shape of the dose curve; as a rule, active = well fitted curve in the direction sought with a large enough effect; inconclusive = small, poorly fitted or top-dose-only effect, or another doubt; inactive = no such curve, though single readings can be large; an effect the other way counts as inactive or inconclusive. Unless noted, % is scaled to controls: 0 for no effect and ±100 for the full control effect.

SMILES | 3T3 cytotox | HEK cytotox | SNCA viab count | FLuc inh | SNCA expr inhib | IP6K1 inhibitor
O=[S+]([O-])(c1cccs1)N1CCCC2(CC(c3cccc(C(F)(F)F)c3)=NO2)C1 (configuration not stated) | -38% | u | 6% | x | -16% | 5
COC(=O)NC1CCN(c2nccc(Nc3ccc(OC)cc3)n2)CC1 | -33% | u | 5%[12.5 µM] | x | 5% | -3
Cc1noc(C)c1-c1cc(-c2ccc3c(c2)C(=O)NC3)cn2cncc12 | 13µM* | -63%[172 µM] | -10%[87.6 µM] | i | 28%[87.6 µM] | -4
Cc1cc(F)ccc1-c1[nH]nc2ncc(-c3cccnc3)nc12 | -29%[138 µM] | u | u | i | u | 16
CCc1nc2c(c(-c3ccc(OC)cc3)n1)CN(C(=O)c1ccccc1)CC2 | 14µM* | 1% | -6% | x | -15% | -10
CC1(C(=O)NCc2ccncc2)CCCc2cnc(NCc3ccccc3)nc21 (configuration not stated) | 25µM* | 89µM* | 1%[87.6 µM] | i | -22%[87.6 µM] | -1
COc1ccc(NC(=O)N2Cc3[nH]cnc3C[C@H]2c2nc(-c3ccc(C)cc3)no2)cc1 | u | u | u | 63µM* | u | 16
CCCn1ncc(CN(C)CC2CCN(CCc3ccc(Cl)cc3)CC2)c1C | 35µM* | 22µM* | 5% | i | -8% | -4
COc1ccc(NC(=O)Cc2c[nH]c3ncc(-c4ccccc4C)cc23)cc1 | u | 79µM* | -16%[87.6 µM] | i | u | -21
O=C(NC[C@H]1OC[C@@H](N(Cc2ccccc2)Cc2ccccc2)[C@@H]1O)Nc1ccccc1 | u | 79µM* | -18%[87.6 µM] | i | 2%[87.6 µM] | 11
Cc1cc2cc(-c3c(C)noc3C)nc(-c3cccc([S+](C)(=O)[O-])c3)c2o1 | 11µM* | u | -19%[87.6 µM] | i | 83%[87.6 µM] | -11
CC1(c2ccccc2)N(Cc2ccc(O)cc2)C(=O)OC12CCN(CC1CC1)CC2 (configuration not stated) | 79µM* | u | -22%[87.6 µM] | i | -16%[87.6 µM] | -3
c1ccc(CN2Cc3[nH]cnc3C[C@H]2c2nc(-c3ccncc3)no2)cc1 | u | u | 1%[87.6 µM] | i | 53%[87.6 µM] | 2
O=C(N[C@@H]1CN(Cc2cccc(F)c2)C[C@H]1CO)c1ccccc1 | u | 7.1µM* | u | i | u | 6
Cc1nn2c(c1-c1ccccc1C(C)C)N(Cc1cccc(C(=O)O)c1)CCC2 | 45µM* | 56µM* | u | i | u | 6
O=C(Nc1nccs1)C1CC(=O)N(c2n[nH]c3cccc(F)c23)C1 (configuration not stated) | u | u | 1% | i | -20% | -2
COc1ccc(-c2ccc3nc(-c4ccc(F)c(F)c4)oc3c2)c(OC)c1OC | u | 89µM* | 3% | i | -1% | 0
CN(C)c1cccc(C(=O)N2CCNc3cnc(Nc4cccc(C(F)(F)F)c4)nc3C2)c1 | u | u | -19% | i | -30% | -6
O=C(NCc1ccco1)C1CCN(C(=O)c2ncn3c2COC(c2ccc(F)cc2)C3)CC1 (configuration not stated) | 0% | 2% | 5% | 22µM* | 27% | 0
CC1=C[C@@H](CNC(=O)CN(C)C)[C@H](C(C)C)C[C@H]1Cc1nc2ccc(C)cc2[nH]1 | 79µM* | u | u | i | -4%[87.6 µM] | -1
COc1ccccc1-c1cc(C(=O)Nc2ccc(F)cc2)c2cnn(C)c2n1 | -30% | u | x | x | x | -9
CN(C)c1ccc(CN2CCOC[C@H]2c2ncc(-c3cccc(Cl)c3)[nH]2)cc1 | u | 112µM* | -9%[87.6 µM] | i | -27%[87.6 µM] | 6
Cc1ccc(S(=O)(=O)N2CCCC(CCC(=O)O)C2)cc1 (configuration not stated) | u | 7% | 4% | i | 1% | 14
O=C(NC1CCC(O)CC1)c1ccc(-c2ncc3cnc(-c4cccc(F)c4)cn23)cc1 (configuration not stated) | -26%[138 µM] | 71µM* | -15%[87.6 µM] | i | 3%[87.6 µM] | -8
CCN1Cc2nc(OC)c(CNC(=O)C(C)n3cc(C)cn3)cc2C1=O (configuration not stated) | -14% | -8% | 11% | i | 5% | 9
SMILES | 3T3 cytotox | HEK cytotox | SNCA viab count | FLuc inh | SNCA expr inhib | IP6K1 inhibitor
Cc1ccc(C)c(N2CCN(c3ncnc4c3nc3n4CCCCC3)CC2)c1 | x | x | -5% | x | 15% | 10
Fc1cccc(-n2cc(CN3CCCC4(CCOC4)C3)cn2)c1 (configuration not stated) | -28% | -12% | 6% | i | -10% | -8
CCCCCNC(=O)c1noc(-c2ccccc2F)n1 | u | u | 4% | u | 59% | 4
CC(C)c1ccc(-n2cc(CN3CCCC(O)(CN(C)C)C3)cn2)cc1 (configuration not stated) | u | 22µM* | -12% | u | 16% | -10
COc1ccc(CN2CCOC[C@H]2c2ncc(-c3cccc(F)c3)[nH]2)cc1 | u | u | 0%[87.6 µM] | i | 5%[87.6 µM] | 7
COc1cccc(NC(=O)CSc2nnc3[nH]c(=O)cc(-c4ccccc4)n23)c1 | x | x | 0% | x | -5% | -4
COc1ccc2nc([C@H]3CCN(C(C)C)C3)[nH]c2c1 | -26%[174 µM] | -26%[230 µM] | -5%[87.6 µM] | 22µM* | 6%[87.6 µM] | -12
Cc1nnc2ccc(N3CCN(C(=O)c4ccc(F)cc4)CC3)nn12 | u | -28%[172 µM] | x | x | x | 12
Cc1ccc(C(=O)NCC2(C)CCOCC2)s1 | i | 2% | 2% | i | 0% | -5
O=C(Nc1ccc(F)cc1)C1CCCN(c2ccnc3ccnn23)C1 (configuration not stated) | u | u | -20%[87.6 µM] | x | -13%[87.6 µM] | -7
CC(C)NC(=O)c1ccccc1OCC1CCCN(Cc2ccc(Br)o2)C1 (configuration not stated) | u | u | -29% | i | 8% | -4
Cc1ccccc1NC(=O)N1CCCC(c2noc(COc3ccccc3)n2)C1 (configuration not stated) | u | u | 0%[12.5 µM] | i | 1% | 16
Clc1ccc2nc(N3CCC(NCCc4cccnc4)CC3)sc2c1 | 18µM* | 14µM* | 1% | i | 49% | 10
CS(=O)(=O)Nc1ccc(C2(C(=O)NCc3ccccc3Cl)CCCCC2)cc1 | 35µM* | u | u | i | -14% | 23
O=C(Cc1cccc(Cl)c1)NCc1c[nH]c2ncccc12 | -28%[138 µM] | u | -9%[87.6 µM] | u | u | 15
CC[C@H]1CN(C(=O)Nc2ccccc2)CC[C@H]1CC(=O)NCc1ccccc1 | -8%[174 µM] | -4%[172 µM] | 3%[87.6 µM] | i | -17%[87.6 µM] | -9

Bioassay records: PubChem BioAssay, National Center for Advancing Translational Sciences (NCATS)
